Rab9 promoter act = activates the Rab9 promoter | Huh7 Rab9 promoter-luciferase reporter, luminescence, 24 h | Potency, µM (highest dose often 9.22 µM), actives largely listed as activators | 320,000 compounds, 2.8% hits | AID 485297; also: nearly all actives have a fitted effect of over 60% in size
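Cell-based reporter: Huh7 stable for Rab9 promoter-driven luciferase, plated in reduced-serum medium with 10% FBS at 1500 cells/well, compound-treated 24 h at 37 °C, luminescence read after 10 min reagent.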
SMN2 splice enh = SMN2 splice variant enhancement. HEK293 SMN2-luciferase splicing reporter, luminescence, 30-36 h. Potency, µM (doses to about 46.1 µM), hits mostly activators. 210,000 compounds, 2.8% hits; also: nearly all actives have a fitted effect of over 55% in size
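HEK293 cells carry an SMN2 […]–luciferase reporter in which exon 7 inclusion puts luciferase in frame. Cells were plated 10-12 h before compound addition, then incubated 30-36 h at 37C. ONE-Glo luminescence was read; sodium butyrate at 4.5 mM final served as control.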
FLuc modulator = firefly luciferase modulation, counter-screen for miR-21 project | P08659 | purified FLuc, Km substrates, luminescence inhibition | Potency, µM (doses to about 57.5 µM), most hits filed as inhibitors | 360,000 compounds, 6.9% hits; also: nearly all actives have a fitted effect of over 55% in size
Target sequence (P08659 whole entry, looked up): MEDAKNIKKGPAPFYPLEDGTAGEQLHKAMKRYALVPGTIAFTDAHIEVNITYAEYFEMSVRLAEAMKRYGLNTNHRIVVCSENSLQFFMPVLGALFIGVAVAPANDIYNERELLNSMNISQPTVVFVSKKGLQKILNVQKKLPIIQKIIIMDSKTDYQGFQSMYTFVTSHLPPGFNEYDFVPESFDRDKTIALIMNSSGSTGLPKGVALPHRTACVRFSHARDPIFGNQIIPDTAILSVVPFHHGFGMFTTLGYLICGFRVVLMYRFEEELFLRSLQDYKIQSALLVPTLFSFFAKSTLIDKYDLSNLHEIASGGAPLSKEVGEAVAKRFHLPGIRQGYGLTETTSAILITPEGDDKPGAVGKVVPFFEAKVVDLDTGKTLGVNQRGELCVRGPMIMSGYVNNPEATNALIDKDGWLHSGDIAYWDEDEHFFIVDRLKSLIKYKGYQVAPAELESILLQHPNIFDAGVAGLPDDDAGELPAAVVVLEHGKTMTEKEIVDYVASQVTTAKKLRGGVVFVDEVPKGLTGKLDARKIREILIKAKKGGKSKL
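Purified P. pyralis luciferase, 10 nM final, with Km-level 10 uM D-luciferin and 10 uM ATP in 50 mM Tris acetate pH 7.5, 10 mM Mg acetate, 0.01% Tween-20, 0.05% BSA; 6-point qHTS titration about 60 µM downward; luminescence read.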
Luc counter = Kinase-Glo luciferase inhibition (counter-screen) | AID 1379 | Q27757 | 200,000 compounds, 0.28% hits | Kinase-Glo luciferase, ATP luminescence, 8 min | Potency, µM (series often up to 38.3 µM), most hits filed as inhibitors; also: nearly all actives have a fitted effect of over 60% in size
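Inhibition of Kinase-Glo luciferase light generation was assessed at 10 uM ATP in pH 7.2 imidazole buffer, with luminescence measured after eight minutes at ambient temperature.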
ELG1 genotoxic = genotoxicity induction in ELG1-luciferase HEK293T cells; HEK293T ELG1-luciferase reporter, luminescence, 16 h; Potency, µM (series often up to 46 µM), hits mostly activators; 330,000 compounds, 1.3% hits; AID 504466; also: nearly all actives have a fitted effect of over 60% in size
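Screening used a luciferase reporter fused to human ELG1 in HEK293T cells. Luminescence was read on a CCD plate imager after 16 hr exposure and 30 min ONE-Glo incubation.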
NPC1 promoter act = activators of NPC1 promoter; Potency, µM (highest dose often 9.22 µM), hits mostly activators; 320,000 compounds, 2.4% hits; Huh7 NPC1 promoter luciferase reporter, 24 h; also: nearly all actives have a fitted effect of over 60% in size
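NPC1 promoter–luciferase Huh7 cells; 24 h compound; luminescence.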
Of the large screens only hits and unclear results are named; the others gave an inactive call. Hits are enriched below; roughly 7.5% of the tested compounds scored in any of these assays. Calls follow the shape of the dose curve; as a rule, active = well fitted curve in the direction sought with a large enough effect; inconclusive = small, poorly fitted or top-dose-only effect, or another doubt; inactive = no such curve, though single readings can be large; an effect the other way counts as inactive or inconclusive.

O=C(O)c1cccc(-n2cccc2/C=C2/NC(=O)N(c3cccc(Cl)c3)C2=O)c1	none (no result: SMN2 splice enh, Luc counter)
COc1ccc2nc(NC(=O)c3cc(=O)c4ccccc4o3)sc2c1	FLuc modulator 1.7µM (no result: Rab9 promoter act, Luc counter, ELG1 genotoxic, NPC1 promoter act)
CC(NC(=O)COC(=O)CNC(=O)c1ccc(-c2ccccc2)cc1)c1ccccc1 (stereo not drawn)	FLuc modulator 17µM (no result: SMN2 splice enh, Luc counter)
CC(=O)Nc1ccccc1-c1nc2ccccc2n(C(C)C(=O)Nc2cc(Cl)ccc2C)c1=O (stereo not drawn)	none (no result: Rab9 promoter act, SMN2 splice enh, Luc counter, ELG1 genotoxic, NPC1 promoter act)
Cc1cccc(-c2cc3nc(C)cc(NCCCn4ccnc4)n3n2)c1	FLuc modulator 15.1µM, ELG1 genotoxic inconclusive
C/C(=N\NC(=O)c1ccncc1)c1cccc(NC(=O)c2ccc(C(C)(C)C)cc2)c1	Rab9 promoter act 2µM, FLuc modulator 0.12µM, NPC1 promoter act 1.4µM (no result: SMN2 splice enh, Luc counter)
COc1cc(OC)c(NC(=O)c2cc3c(=O)oc4ccc(C)cc4c3s2)cc1Cl	none (no result: Rab9 promoter act, Luc counter, ELG1 genotoxic, NPC1 promoter act)
COc1cc(/C=N/Nc2nc3ccccc3[nH]c2=O)ccc1O	SMN2 splice enh inconclusive, FLuc modulator 15µM
COc1ccc(/C=C/C(=O)O)cc1S(=O)(=O)N1CCc2ccccc2C1	none
O=C(/C=C/C(=O)Oc1ccccc1C(=O)O)Oc1ccccc1C(=O)O	none (no result: Rab9 promoter act, FLuc modulator, ELG1 genotoxic, NPC1 promoter act)
CCOc1c(Cl)cc(C(=O)Nc2cccc(C(=O)O)c2)cc1Cl	Rab9 promoter act 0.71µM, FLuc modulator 3µM, ELG1 genotoxic inconclusive, NPC1 promoter act 0.56µM (no result: SMN2 splice enh)
CCN(c1ccc(Cl)cc1)S(=O)(=O)c1nnc(NC(=O)c2ccccc2C)s1	none (no result: Rab9 promoter act, SMN2 splice enh, Luc counter, ELG1 genotoxic, NPC1 promoter act)
COc1cc(/C=C(/C(=O)c2cccs2)c2nc3ccccc3[nH]2)cc(OC)c1O	FLuc modulator 2.4µM, Luc counter inconclusive
CCc1ccc(NC(=O)CSc2nc3c(sc4ccccc43)c(=O)n2CCCOC(C)C)cc1	none (no result: Rab9 promoter act, SMN2 splice enh, Luc counter, ELG1 genotoxic, NPC1 promoter act)
Cc1cc(C)nc(-n2nc(C)c3c2N(Cc2ccccc2C)C(=O)CC3c2ccc(Cl)cc2)n1 (stereo not drawn)	none (no result: Rab9 promoter act, SMN2 splice enh, Luc counter, ELG1 genotoxic, NPC1 promoter act)
O=C(Nc1ccc2c(c1)OCCO2)C1CCN(c2ncccn2)CC1	FLuc modulator 15.1µM, ELG1 genotoxic inconclusive
Cc1cccc(N(C)C(=O)CN(C)S(=O)(=O)c2ccc3[nH]c4c(c3c2)CCCC4)c1	none (no result: Rab9 promoter act, SMN2 splice enh, Luc counter, ELG1 genotoxic, NPC1 promoter act)
Cc1cc(Cl)ccc1OCCCC(=O)NN	none
Cc1cc(=O)oc2cc(NC(=O)c3cccc(S(=O)(=O)N(C)C)c3)ccc12	Rab9 promoter act 0.891µM, FLuc modulator inconclusive, ELG1 genotoxic inconclusive, NPC1 promoter act 1.26µM (no result: SMN2 splice enh, Luc counter)
O=S(=O)(CCc1ccccc1)c1nnnn1-c1ccccc1	none (no result: Rab9 promoter act, FLuc modulator, ELG1 genotoxic, NPC1 promoter act)
Cc1cc(C(=O)COC(=O)CCC(=O)c2ccc3c(c2)OCCO3)c(C)n1Cc1ccco1	FLuc modulator 8.5µM, ELG1 genotoxic inconclusive
COc1ccc(C2=NN(C(=O)c3cccs3)C(O)(C(F)(F)F)C2)cc1 (stereo not drawn)	FLuc modulator inconclusive
Cc1cc(C(F)F)n2nc(C(=O)Nc3c(C)cccc3C)nc2n1	none (no result: Rab9 promoter act, Luc counter, ELG1 genotoxic, NPC1 promoter act)
CCOc1cc(/C=C2\SC(=S)N(C(C(=O)O)c3ccccc3)C2=O)ccc1O (stereo not drawn)	FLuc modulator inconclusive (no result: SMN2 splice enh, Luc counter)
O=C(/C=C\Nc1cccc(F)c1)c1ccc2c(c1)OCO2	Rab9 promoter act inconclusive, FLuc modulator 0.12µM, ELG1 genotoxic 0.146µM, NPC1 promoter act 0.316µM (no result: SMN2 splice enh, Luc counter)
Cc1ccc(-c2nn(-c3ccccc3)cc2C=O)o1	Rab9 promoter act inconclusive, SMN2 splice enh 10µM, FLuc modulator 3µM, ELG1 genotoxic inconclusive
CCCC(=O)Nc1ccc(NC(=O)Cc2ccccc2)cn1	none
CC(=O)N=C1SC2CS(=O)(=O)CC2N1c1ccc(-c2nc3ccc(C)cc3s2)cc1 (stereo not drawn)	Rab9 promoter act 0.89µM, SMN2 splice enh 18µM, FLuc modulator 9.5µM, ELG1 genotoxic inconclusive, NPC1 promoter act 2.8µM
COc1ccc(N/C=C/C(=O)c2ccc(OC)c(OC)c2)cc1	FLuc modulator 2.39µM (no result: SMN2 splice enh, Luc counter)
Cc1nc(NC(=O)c2ccccc2)sc1-c1csc(Nc2ccc(C(=O)O)cc2)n1	Rab9 promoter act inconclusive, FLuc modulator 0.48µM (no result: SMN2 splice enh, Luc counter)
COc1ccc(CNC(=O)COC(=O)CCCOc2ccc(Cl)cc2Cl)cc1OC	FLuc modulator 17µM
O=S(=O)(c1ccc(SCCOc2ccc(Cl)cc2)nc1)N1CCCC1	none (no result: SMN2 splice enh, Luc counter)
O=C(CNC(=O)c1ccccc1C(=O)O)c1ccccc1	Rab9 promoter act 3.5µM, FLuc modulator 12µM, ELG1 genotoxic inconclusive, NPC1 promoter act 2.8µM
COc1ccc(-n2nc(C(=O)NCC(=O)N3CCN(Cc4ccccc4)CC3)c3ccccc3c2=O)cc1	FLuc modulator inconclusive (no result: SMN2 splice enh, Luc counter)
COC(=O)c1ccc(NC(=O)CN2CCCN(Cc3ccc(Cl)cc3)S2(=O)=O)cc1	none (no result: Rab9 promoter act, SMN2 splice enh, Luc counter, ELG1 genotoxic, NPC1 promoter act)
O=C(Nc1cccnc1)c1ccc(Cl)c(Cl)c1	FLuc modulator inconclusive (no result: SMN2 splice enh, Luc counter)
COc1ccc(NC(=O)CSc2nc(-c3cccs3)cc(C(F)(F)F)n2)cc1OC	none (no result: Rab9 promoter act, SMN2 splice enh, Luc counter, ELG1 genotoxic, NPC1 promoter act)
COc1cccc([C@@H]2Oc3ccc(Br)cc3C[C@H]2OC(=O)Nc2ccc(C)c(Br)c2)c1	none (no result: Rab9 promoter act, FLuc modulator, ELG1 genotoxic, NPC1 promoter act)
O=C(/C=C/c1ccc2ccccc2c1)c1ccoc1	Rab9 promoter act inconclusive, FLuc modulator 0.54µM, NPC1 promoter act inconclusive
Cn1c(=NC(=O)c2cccc([N+](=O)[O-])c2)sc2ccccc21	Rab9 promoter act 2.8µM, SMN2 splice enh 1.6µM, FLuc modulator 0.34µM, ELG1 genotoxic 0.82µM, NPC1 promoter act inconclusive
O=C(CSc1nc2cc(Cl)ccc2s1)c1ccco1	Rab9 promoter act inconclusive, FLuc modulator inconclusive, NPC1 promoter act inconclusive
COc1ccc(N/C=C/C(=O)c2cc(OC)c(OC)c(OC)c2)cc1	FLuc modulator 6.01µM, ELG1 genotoxic inconclusive (no result: SMN2 splice enh, Luc counter)
Cn1nc(C(=O)Nc2cc(F)ccc2F)c2c1-c1ccccc1SC2	none (no result: Rab9 promoter act, SMN2 splice enh, Luc counter, ELG1 genotoxic, NPC1 promoter act)
CCOC(=O)Cc1ccc(NC(=O)n2ncc3cc(Cl)ccc32)cc1	none (no result: Rab9 promoter act, SMN2 splice enh, Luc counter, ELG1 genotoxic, NPC1 promoter act)
Cc1ccnc(NC(=O)CNC(=O)COc2ccccc2)c1	FLuc modulator 19µM, ELG1 genotoxic inconclusive (no result: SMN2 splice enh, Luc counter)

Screening results (PubChem BioAssay)
